In PubChem BioAssay (NCATS):
Records with an inconclusive call do not appear. Active and inactive are the calls of the source. Calls come from the whole dose curve; as a rule, active = well fitted curve in the direction sought with a large enough effect; inconclusive = small, poorly fitted or top-dose-only effect, or another doubt; inactive = no such curve, though single readings can be large; an effect the other way counts as inactive or inconclusive.

How the values were obtained:
[1] = Validation qHTS assay for inhibitors of Activation Induced Cytidine Deaminase (AID): UDG Counterscreen signal (AID 1347427); conditions: biochemical UDG counterscreen, fluorescence signal; series mostly up to 115 µM
Summary of the method: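 Fluorescence at 560 nm excitation, 665 nm emission reports UDG signal after 250 mM NaOH (2x) addition and 30 min. Enzymes (AID 1 uM, UDG 2 U/mL, at 4/3x) preincubated 10 min with compound, then 4 h with 4x 250 nM DJC20/DJC23 substrate at room temperature.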

[2] = biological target: Single-stranded DNA cytosine deaminase (Homo sapiens) (UniProt Q9GZX7); assay: Validation qHTS assay for inhibitors of Activation Induced Cytidine Deaminase (AID): AID signal (AID 1347429); conditions: Recombinant AID, FRET ssDNA deamination with UDG, fluorescence; series mostly up to 115 µM
Single-stranded DNA cytosine deaminase (Homo sapiens), sequence (Q9GZX7 whole entry, looked up): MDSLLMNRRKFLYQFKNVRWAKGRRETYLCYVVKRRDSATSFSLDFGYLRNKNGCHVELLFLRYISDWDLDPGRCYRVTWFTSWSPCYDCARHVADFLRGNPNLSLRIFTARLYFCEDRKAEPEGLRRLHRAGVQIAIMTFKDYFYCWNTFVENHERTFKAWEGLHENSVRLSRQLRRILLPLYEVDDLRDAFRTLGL
Summary of the method: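 Compounds (final up to 114 uM) preincubated with AID plus UDG; 250 nM DJC20/DJC23 substrate mix (4x stock) added, 4 hr at room temperature, then NaOH, 30 min. Read 1 fluorescence at 540 nm excitation, 590 nm emission.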

[3] = Primary qHTS for inhibitors of La Crosse Virus (LACV) - induced cell death in SH-SY5Y cells (AID 1508616); conditions: SH-SY5Y LACV cytopathicity rescue, ATP luminescence, 6 d; series mostly up to 9.63 µM;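 note: top concentration of the series differs between compounds; higher means more rescue of cells from virus-induced death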
Summary of the method: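 Rescue of virus-induced death was read as ATPLite luminescence after 6 days at 37C, scaled between DMSO wells with LACV and without virus. Cells were SH-SY5Y, 6000/well, infected at 0.01 MOI after compound addition.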

[4] = Primary qHTS for small molecule stabilizers of the endoplasmic reticulum resident proteome: Secreted ER Calcium Modulated Protein (SERCaMP) assay (AID 1508630); conditions: SH-SY5Y GLuc-SERCaMP (Gaussia luciferase released on ER calcium loss) secretion, thapsigargin, luminescence; series mostly up to 38.4 µM
Summary of the method: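 The SH-SY5Y reporter protocol was run at 3 concentrations up to 38.3 uM (primary) or 11 concentrations (follow-up): 16 h compound, 100 nM thapsigargin for 4 h, then extracellular luciferase luminescence.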

[5] = biological target: Calcium and integrin-binding protein 1 (Homo sapiens) (UniProt Q99828); assay: Primary qHTS for Identification of Calcium Integrin Binding Protein 1 (CIB1) Competitor (AID 1508620); conditions: CIB1-GST / FITC-alphaIIb peptide fluorescence polarization; series mostly up to 114 µM;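 note: GST tagged CIB1 binding a fluorescein labelled alphaIIb integrin peptide tracer; top concentration of the series differs between compounds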
Calcium and integrin-binding protein 1 (Homo sapiens), sequence (Q99828 whole entry, looked up): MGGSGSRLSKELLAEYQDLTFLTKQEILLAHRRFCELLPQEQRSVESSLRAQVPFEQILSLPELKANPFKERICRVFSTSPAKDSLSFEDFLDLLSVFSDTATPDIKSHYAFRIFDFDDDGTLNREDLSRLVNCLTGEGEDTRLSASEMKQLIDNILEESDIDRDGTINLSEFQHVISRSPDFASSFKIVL
Summary of the method: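 CIB1-GST (1 uM final) and compound incubated 15 min at room temperature before adding FITC-alphaIIb peptide tracer (100 nM final). Competition for binding read by fluorescence polarization (ex 480, em 540) after another 15 min at room temperature.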

[6] = biological target: Calcium and integrin-binding protein 1 (Homo sapiens) (UniProt Q99828); assay: Validation qHTS for Identification of Calcium Integrin Binding protein 1 (CIB1) Competitor (AID 1508618); conditions: CIB1-GST / FITC-alphaIIb peptide fluorescence polarization; series mostly up to 114 µM
Summary of the method: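 Displacement of FITC-alphaIIb peptide (100 nM) from CIB1-GST (1 uM) is monitored by polarization in quantitative HTS format; buffer carries 5 mM CaCl2 and 125 mM NaCl at pH 7.4, incubations are at room temperature.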

[7] = Counterscreen qHTS for small molecule stabilizers of the endoplasmic reticulum resident proteome: GLuc-NoTag assay (AID 1508627); conditions: Gaussia luciferase NoTag secretion counterscreen, luminescence, thapsigargin 100 nM for final 4 h; series mostly up to 76.4 µM;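 note: SH-SY5Y cells given compound then 100 nM thapsigargin to empty ER calcium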
Summary of the method: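 Counterscreen line: SH-SY5Y-GLuc-NoTag cells, treated with compound 19 hr before a 4 hr, 100 nM thapsigargin calcium depletion. Secreted Gaussia luciferase in the medium was measured by luminescence after coelenterazine was added (0.07x final), with cells unlysed.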

Measured: Potency

NC(=S)NCCC[C@H](N)C(=O)O
inactive: [1] | [2] | [3] | [4]

CCCCCCCCCCCCCCCC(=O)NCC(COP(=O)([O-])OCC[N+](C)(C)C)OCC (stereo unspecified)
inactive: [1] | [2] | [3] | [4]

CCNC(=O)[C@H]1O[C@@H](n2cnc3c(N)nc(NCCc4ccc(CCC(=O)O)cc4)nc32)[C@H](O)[C@@H]1O
inactive: [1] | [2] | [5] | [4]

O=C(/C=C/c1ccc(O)cc1)c1ccc(O)cc1O
inactive: [1] | [2] | [6] | [7]

NCCCCC(=O)O
inactive: [1] | [2] | [3] | [4]

CN(C)c1nc(N)c(C(=O)N=C(N)N)nc1Cl
inactive: [1] | [2] | [6] | [4]

CNC(=O)[C@H]1O[C@@H](n2cnc3c(NCc4cccc(I)c4)ncnc32)[C@H](O)[C@@H]1O
inactive: [1] | [2] | [6] | [4]

CCCC1(C)C(C#N)(C#N)C1(C#N)C#N
inactive: [1] | [2] | [4]

O=Cc1ccc(O)c(O)c1O
inactive: [3]

CC12C(=O)OC(=O)C1(C)C1CCC2O1 (stereo unspecified)
inactive: [1] | [2] | [6] | [4]

CN(C)CCCO[C@@H]1[C@H]2OC(C)(C)O[C@H]2O[C@@H]1[C@H](O)CO
inactive: [1] | [2] | [3] | [4]

Nc1nc(Cl)nc2c1ncn2[C@@H]1O[C@H](COP(=O)(O)OP(=O)(O)OP(=O)(O)O)[C@@H](O)[C@H]1O
inactive: [1] | [2] | [6]

CC(COc1ccc(/C=C/c2ccccc2)cc1)[N+](C)(C)C (stereo unspecified)
inactive: [1] | [3] | [4]
